In the library only some 3.7% were active in any assay of this set; here they are far more common.
Nrf2 inh: Nrf2 qHTS screen for inhibitors; A549 ARE-Fluc reporter, luciferase luminescence, 18-24 h; Potency, µM (series often up to 46 µM), most hits filed as inhibitors; 2.1% of 360,000 active; note: nearly all actives have a fitted effect of over 60% in size
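Reporter: ARE-Fluc in A549. Exposure: 18-24 h, 37 °C, 5% CO2, 5% FBS OPTI-MEM. Readouts: fluorescent cytotoxicity (CellTiter-Fluor), then luminescent Nrf2 signal after BugLite.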
A549 tox-1: Nrf2 qHTS screen for inhibitors: counterscreen for cytotoxicity; A549 ARE-Fluc cells, CellTiter-Fluor viability, 18-24 h; Potency, µM (doses to about 46 µM), usual class: inhibitors; 0.16% of 390,000 active
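Cytotoxicity counterscreen: CellTiter-Fluor fluorescence was measured in A549 ARE_Fluc cells after 18-24 h of compound exposure in a concentration series. The subsequent BugLite luminescent read reports ARE-luciferase activity.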
Nrf2 activator: qHTS of Nrf2 Activators; AREc32 ARE-luciferase reporter (MCF7-derived line), luminescence, 24 h; Potency, µM (highest dose often 46.1 µM), actives largely listed as activators; 0.31% of 410,000 active; AID 624171, 2012; note: nearly all actives have a fitted effect of over 65% in size
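ARE-driven firefly luciferase activity in AREc32 cells measured after a 24 hr compound exposure at 37 deg C, using Steady-Glo reagent and a 30 min room-temperature hold.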
ClpP mod: qHTS Assay for Activators of ClpP | ATP-dependent Clp protease proteolytic subunit (Bacillus subtilis (strain 168)), P80244 | purified B. subtilis ClpP, FRET peptide cleavage, 20 min | Potency, µM (series often up to 57.5 µM) | 1.9% of 340,000 active; active = well fitted falling curve with a large enough effect; inconclusive = small, poorly fitted or top-dose-only effect; inactive = no such curve, though single readings can be large or run the other way; note: the source files actives as falling curves though it sought activators and does not explain the sign; nearly all actives have a fitted effect of over 65% in size
Target sequence (P80244 whole entry, looked up): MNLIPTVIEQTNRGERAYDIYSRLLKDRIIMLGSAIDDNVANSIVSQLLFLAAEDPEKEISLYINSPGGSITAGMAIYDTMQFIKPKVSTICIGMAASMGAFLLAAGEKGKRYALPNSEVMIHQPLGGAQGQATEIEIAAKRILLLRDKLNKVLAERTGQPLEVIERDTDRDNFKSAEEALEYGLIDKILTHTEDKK
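ClpP 10 microg/mL final, pH 8 Tris/KCl buffer with BSA, glycerol, Tween-20; compound pinned in; FRET-FV substrate; RT 20 min; Ex320/Em430; ΔFRET vs ADEP 5.8 microM, DMSO, no enzyme.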
miR-21 act: qHTS Assay for Modulators of miRNAs and/orActivators of miR-21 | Potency, µM (titrated, usually from 38.3 µM), usual class: activators | 340,000 tested, under 10 active | HeLa miR-21 FLuc reporter, luciferase, 48 h;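 note: miR-21 action dims this reporter so a rising signal means less miR-21 action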
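Using DMEM plus 10% FBS, HeLa miR-21-FLuc cells are incubated with test compounds (final up to about 40uM) for 48 hours; firefly luciferase signal is then imaged following reagent-mediated lysis.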
TCR activator: Activators of T cell receptors: qHTS campaign; primary human leukocytes, anti-CD3, IL-2 HTRF, 48 h; Potency, µM (titrated, usually from 9.22 µM), actives largely listed as activators; 330,000 tested, under 10 active; AID 504894, 2011
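48 hr co-incubation of compounds, a-CD3 beads and primary human leukocytes; IL-2 quantified homogeneously by HTRF with anti-IL-2 K and d2 conjugates.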
FLuc enzyme inh: Nrf2 qHTS screen for inhibitors: Purified Fluc Biochemical Counterscreen for Hit Validation; 4% of 1,400 active; Potency, µM (highest dose often 57.5 µM), usual class: inhibitors; AID 720522, 2013; purified firefly luciferase, luminescence inhibition; shares compounds with Nrf2 inh; note: nearly all actives have a fitted effect of over 65% in size
Target sequence (P08659 whole entry, looked up): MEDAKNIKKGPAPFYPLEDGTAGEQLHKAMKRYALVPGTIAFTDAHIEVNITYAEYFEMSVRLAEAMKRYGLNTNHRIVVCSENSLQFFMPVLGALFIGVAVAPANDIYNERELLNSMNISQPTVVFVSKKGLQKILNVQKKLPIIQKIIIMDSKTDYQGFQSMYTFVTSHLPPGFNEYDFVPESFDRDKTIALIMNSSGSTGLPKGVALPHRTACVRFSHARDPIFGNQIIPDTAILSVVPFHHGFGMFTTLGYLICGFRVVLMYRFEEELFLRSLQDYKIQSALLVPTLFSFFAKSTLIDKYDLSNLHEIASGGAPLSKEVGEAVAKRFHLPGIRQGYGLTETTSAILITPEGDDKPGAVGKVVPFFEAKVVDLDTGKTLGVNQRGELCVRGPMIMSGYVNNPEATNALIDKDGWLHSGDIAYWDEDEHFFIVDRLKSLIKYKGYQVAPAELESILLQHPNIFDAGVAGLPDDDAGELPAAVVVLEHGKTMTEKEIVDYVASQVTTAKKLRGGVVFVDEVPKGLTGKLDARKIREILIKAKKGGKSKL
A549 tox-2: Nrf2 qHTS screen for inhibitors: A549 ARE-Fluc Cytotoxicity Counterscreen for Hit Validation; shares compounds with Nrf2 inh; A549 ARE-Fluc cells, cytotoxicity counterscreen; Potency, µM (titrated, usually from 46.1 µM), actives largely listed as inhibitors; 2% of 1,400 active;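 note: cells exposed to compounds for 18 to 24 hours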
Nrf2 ARE inh: Nrf2 qHTS screen for inhibitors: Nrf2 A549 ARE-Fluc Confirmation Assay for Hit Validation; Potency, µM (titrated, usually from 46.1 µM), most hits filed as inhibitors; shares compounds with Nrf2 inh; AID 720524, 2013; A549 ARE-firefly luciferase reporter, luminescence; 74% of 1,400 active; note: nearly all actives have a fitted effect of over 65% in size
Numbers stand for hits; – = inactive; ? = inconclusive; · = no result shown. Unless noted, calls come from the whole dose curve; as a rule, active = well fitted curve in the direction sought with a large enough effect; inconclusive = small, poorly fitted or top-dose-only effect, or another doubt; inactive = no such curve, though single readings can be large; an effect the other way counts as inactive or inconclusive.

SMILES | Nrf2 inh | A549 tox-1 | Nrf2 activator | ClpP mod | miR-21 act | TCR activator | FLuc enzyme inh | A549 tox-2 | Nrf2 ARE inh
COc1ccc(CCNC(=O)c2cccc([N+](=O)[O-])c2)cc1OC | 2.6µM | – | – | · | · | – | – | – | 3.7µM
CC(C)(C)NC(=O)CSc1nc2ccc(NC(=O)CSc3nnnn3Cc3ccccc3)cc2s1 | 8.2µM | – | – | – | ? | – | – | – | 7.3µM
Cc1ccc(-c2csc(Cc3nc(-c4cc5ccccc5oc4=O)cs3)n2)cc1 | 4.6µM | – | – | ? | – | – | – | – | 7.3µM
Cc1cc2c(cc1C)C(=O)NC(C)(C)C2 | 7.3µM | – | – | – | – | – | – | – | –
N#Cc1nc(-c2ccccc2F)oc1N1CCN(C(=O)c2ccco2)CC1 | – | – | – | – | – | – | · | · | ·
COc1cc2c(C#N)c(N3CCN(C)CC3)nc(N)c2c(N)n1 | · | · | · | · | – | · | · | · | ·
O=C(Cc1ccccc1)Nc1scc(-c2ccccc2)c1C(=O)N1CCOCC1 | – | – | – | – | – | – | · | · | ·
C[C@]12C=CC(=O)C=C1CC[C@@H]1C2C(O)C[C@@]2(C)C1CC[C@]2(O)C(=O)COC(=O)CCC(=O)NC(CC(=O)O)C(=O)O (some centres undefined) | 0.1µM | – | – | – | – | – | – | – | 0.26µM
CSC[C@H]1CN(c2ccccc2)C(=O)[C@@H]1CC(=O)Nc1ccc(Br)cc1 | · | · | – | – | · | · | · | · | ·
CC1(C)O[C@@H]2C[C@H]3[C@@H]4CCC5=CC(=O)CC[C@]5(C)[C@@]4(F)[C@@H](O)C[C@]3(C)[C@]2(C(=O)CCl)O1 | 0.012µM | – | – | – | · | – | – | – | 0.0082µM
Cc1cccc(C)c1NC(=O)CN(C)C(=O)c1cccc(S(=O)(=O)N2CCN(c3ccc(F)cc3)CC2)c1 | 5.2µM | ? | – | – | · | – | – | – | 9.2µM
Cc1cc(C)nc(SCc2ccc(C(=O)NNC(=O)Nc3cccc(Cl)c3)cc2)n1 | 9.2µM | ? | – | 35µM | – | – | – | ? | 15µM
O=C(c1ccccc1)N1CCC(c2nc(-c3ccc(S(=O)(=O)NCC4CCCO4)cc3)no2)CC1 (centres undefined) | 3.7µM | – | – | – | – | – | – | – | 5.8µM
Nc1cccc(S(=O)(=O)N2CCN(S(=O)(=O)c3ccc4c(c3)OCCO4)CC2)c1 | – | – | · | · | · | · | · | · | ·
O=C(O)c1ccc(NC(=O)c2cccc(C(=O)Nc3ccc(C(=O)O)cc3)n2)cc1 | ? | – | – | – | – | – | · | · | ·
CN(CCOc1ccc(Cl)cc1)C(=O)c1cccc(S(=O)(=O)N2CCN(c3ccc(F)cc3)CC2)c1 | 4.1µM | – | – | · | · | – | – | – | 4.1µM
O=CN1CCN(C(=O)c2ccc([N+](=O)[O-])cc2)CC1 | – | – | – | – | – | – | · | · | ·
O=C(c1cccc(S(=O)(=O)N2CCN(c3ccc(F)cc3)CC2)c1)N1CCCC(C(F)(F)F)C1 (centres undefined) | 4.6µM | – | – | – | · | – | – | – | 5.2µM
CCn1cc(C(=O)NCC(C)C)c(=O)c2cc(F)c(N3CCN(C(=O)c4ccco4)CC3)cc21 | – | – | – | · | – | – | · | · | ·
Cc1ccc(-c2nc(CS(=O)(=O)CC(=O)NCc3ccc(Cl)cc3)c(C)o2)cc1 | ? | – | – | – | – | · | · | · | ·
CCc1nc(C)cn1S(=O)(=O)c1ccc(Cl)c(Cl)c1OC | 5.8µM | – | – | – | – | · | – | – | 5.8µM
COc1ccc(-c2noc(N3CCC(C(=O)Nc4cccc(C)c4C)CC3)n2)cc1 | · | – | – | – | – | · | · | · | ·
Cc1ncnc2nc[nH]c12 | · | · | · | – | · | · | – | – | 5.8µM
Cc1cc(C)c(C(N)=O)c(SCC(=O)c2cc(C)n(-c3cc(C)on3)c2C)n1 | 2.3µM | – | – | – | · | – | – | – | ?
CSCCC(NC(=O)CCC(=O)OCC(=O)[C@@]1(O)CCC2[C@@H]3CCC4=CC(=O)C=C[C@]4(C)C3[C@@H](O)C[C@@]21C)C(=O)O (some centres undefined) | 0.21µM | – | – | – | – | – | – | – | 0.058µM
SMILES | Nrf2 inh | A549 tox-1 | Nrf2 activator | ClpP mod | miR-21 act | TCR activator | FLuc enzyme inh | A549 tox-2 | Nrf2 ARE inh
O=C(NC(NC(=S)Nc1c(Cl)cc(Cl)cc1Cl)C(Cl)(Cl)Cl)OCc1ccccc1 (centres undefined) | 2.9µM | ? | – | – | – | – | – | ? | 23µM
CC(=O)C12OC(C)(C)OC1CC1C3CCC4=CC(=O)C=CC4(C)C3(F)C(O)CC12C (centres undefined) | 0.0082µM | – | – | · | · | – | – | – | 0.0065µM
COc1ccc(CCN(C)C(=O)c2cccc(S(=O)(=O)N3CCN(c4ccc(F)cc4)CC3)c2)cc1OC | 7.3µM | – | – | – | · | – | – | – | 5.2µM
COc1cc(CNCc2ccc(OC)cc2OC)cc(OC)c1 | 7.3µM | – | – | – | – | · | – | – | ?
COc1cc(OC)cc(C(=O)NNC(=O)c2ccccn2)c1 | 8.2µM | ? | ? | · | – | – | – | – | 7.3µM
NC(N)=NCCC[C@H](NC(=O)CNC(=O)c1ccccc1)C(=O)Nc1cc(C(F)(F)F)ccc1Cl | – | – | · | · | · | · | · | · | ·
CCc1ccc2[nH]c(=O)c(CN(Cc3ccccc3)C(=O)Nc3ccccc3OC)cc2c1 | 7.3µM | – | – | – | – | – | – | – | ?
Cc1ccc2c(=O)c(C(=O)c3cccc(Cl)c3)cn(CC(=O)Nc3ccc4c(c3)OCCO4)c2n1 | – | – | – | – | – | · | · | · | ·
O=C(C1CC1)N1CCC(c2nc(-c3ccc(S(=O)(=O)NCC4CCCO4)cc3)no2)CC1 (centres undefined) | · | – | – | – | – | – | · | · | ·
COc1ccc(OCc2nnc(-c3ccccc3)o2)cc1 | ? | – | – | – | – | · | · | · | ·

Source: PubChem (National Center for Advancing Translational Sciences (NCATS))
